Compound activity from PubChem BioAssay.
TRPV1 PAM: human TRPV1 potentiation | Q8NER1 | 320,000 tested, 0.02% active | AID 540277 | TRPV1-expressing cells, Fluo-8 calcium influx, capsaicin EC20 potentiation | potentiation, % at 8.33 µM; in the data active means potentiation above about 80%; inconclusive means between about 30% and that limit; further: 0% is about no effect
Target sequence (Q8NER1 whole entry, looked up): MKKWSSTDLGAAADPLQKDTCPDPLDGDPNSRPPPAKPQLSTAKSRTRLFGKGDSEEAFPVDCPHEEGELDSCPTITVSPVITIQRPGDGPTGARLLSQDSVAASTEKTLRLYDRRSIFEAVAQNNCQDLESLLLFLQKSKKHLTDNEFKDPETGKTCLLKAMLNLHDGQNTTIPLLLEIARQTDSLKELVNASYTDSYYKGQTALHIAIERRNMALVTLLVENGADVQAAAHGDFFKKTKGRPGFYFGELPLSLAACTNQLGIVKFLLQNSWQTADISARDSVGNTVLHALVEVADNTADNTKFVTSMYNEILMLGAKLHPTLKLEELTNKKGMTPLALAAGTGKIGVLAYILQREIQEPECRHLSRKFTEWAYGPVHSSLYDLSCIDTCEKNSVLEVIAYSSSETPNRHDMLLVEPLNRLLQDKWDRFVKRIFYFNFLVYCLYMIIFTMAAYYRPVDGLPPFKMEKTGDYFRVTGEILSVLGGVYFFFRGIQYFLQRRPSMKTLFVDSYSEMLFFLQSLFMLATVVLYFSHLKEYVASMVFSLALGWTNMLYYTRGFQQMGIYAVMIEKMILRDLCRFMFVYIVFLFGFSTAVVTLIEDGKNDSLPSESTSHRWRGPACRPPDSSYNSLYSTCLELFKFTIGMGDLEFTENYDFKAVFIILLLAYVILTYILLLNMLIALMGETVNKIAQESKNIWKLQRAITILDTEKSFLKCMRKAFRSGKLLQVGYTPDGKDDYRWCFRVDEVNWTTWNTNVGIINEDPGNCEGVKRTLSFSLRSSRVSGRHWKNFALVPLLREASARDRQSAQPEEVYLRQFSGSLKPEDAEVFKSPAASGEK
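Cells expressing TRPV1 were dye-loaded with Fluo-8 and read kinetically: 10 s baseline, 3 min after compound (agonist portion), then 2 min after EC20 capsaicin (allosteric enhancer portion). Calcium-bound dye fluorescence at 480/520 nm.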
FUS suppressor: rescues growth of FUS-expressing yeast. S. cerevisiae FUS-expressing, growth rescue, OD600, 24 h. 390,000 tested, 0.24% active. Potency, µM (titrated, usually from 76.6 µM), actives largely listed as activators. AID 1347120;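 further: potency means the concentration at half of the fitted maximal effect; plate controls were DMSO vehicle for no effect and reference control for full effect; nearly all actives have a fitted effect of over 55% in size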
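Compound concentration series was pinned onto galactose-induced FUS-expressing yeast seeded at OD 0.005. Plates sat 24hr at 30C; absorbance at 600 nm gave growth. DMSO served as background control.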
TRPV1 ag: human TRPV1 agonism | TRPV1-expressing cells, Fluo-8 calcium influx, agonist mode | activation, % at 8.33 µM | AID 540275 | Q8NER1 | 320,000 tested, 0.19% active; in the data active means activation above about 80%; inconclusive means between about 30% and that limit; further: 0% is about no effect
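TRPV1-expressing cells were cultured overnight at 35.5C and loaded with Fluo-8 calcium dye for 40 to 90 min at room temperature. After a 10 s baseline, compound was added and calcium influx was read kinetically for 3 min (ex 480/em 520 nm).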
ELG1 repair inh: blocks ELG1-dependent DNA repair in HEK293T cells | HEK293T ELG1-luciferase reporter, luminescence, 16 h; DNA damage induced by 5-fluorouridine | Potency, µM (series often up to 46.1 µM), for inactives: at the highest dose activity change, negative = inhibition, actives largely listed as inhibitors | 330,000 tested, 2.3% active; further: potency means the concentration at half of the fitted maximal effect; on the % scale 0 is the no-effect control and ±100 the full control effect; nearly all actives have a fitted effect of over 55% in size
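DMSO vehicle served as the neutral condition. Each well held 2,000 cells given 5-fluorouridine plus compound; after 16 hr at 37 °C/5% CO2, ONE-Glo was added and luciferase measured 30 min later.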
Giardia kill: kills Giardia lamblia; AID 540267; Giardia lamblia trophozoite viability; activity change, % at 7.66 µM, hits read low; 340,000 tested, 0.15% active; in the data active means activity change below about -80%; inconclusive means between about -30% and that limit;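 further: parasites exposed to compound for two days anaerobically before the ATP read; on the % scale 0 is the no-effect control and ±100 the full control effect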
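Trophozoites 100 cells/well + cpd; 48 hrs, 37 deg C, anaerobic. ATPLite 1-Step added, 15-30 min RT, luminescence read (ATP-based viability).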
Numbers without * were called inactive. A selection: hits, their analogues and other compounds. The true share with any hit is near 2.3%. Unless noted, the call rests on the fitted dose curve; in most records, active means well fitted curve in the direction sought with a large enough effect; inconclusive means small, poorly fitted or top-dose-only effect, or another doubt; inactive means no such curve, though single readings can be large; an effect the other way counts as inactive or inconclusive.

`CCC(C)NC(=O)c1cn(CC)c2ccc(S(=O)(=O)N3CCc4ccccc4C3)cc2c1=O` (configuration not stated) gave FUS suppressor inactive.
For CC1CCCCN1C(=O)c1cccc(NC2=C(Cl)C(=O)N(Cc3ccccc3)C2=O)c1 (configuration not stated) the results were TRPV1 PAM -7.7, FUS suppressor inactive, TRPV1 ag inconclusive, ELG1 repair inh 10µM* and Giardia kill 17.2.
For Nc1nc(NCc2ccc(Cl)c(Cl)c2)c2[nH]cnc2n1 the results were Giardia kill -15.9.
`Cn1nc(C(F)(F)F)cc1C(=O)Nc1ccc(Cl)cc1` gave TRPV1 PAM -5.4, FUS suppressor inactive, TRPV1 ag inconclusive, ELG1 repair inh -18.8% and Giardia kill -14.6.
For NS(=O)(=O)c1ccc(NC(=S)Nc2ccn(Cc3cccc4ccccc34)n2)cc1 the results were TRPV1 PAM -1.3, FUS suppressor inactive, TRPV1 ag 0.9, ELG1 repair inh 20.6µM* and Giardia kill -6.7.
COc1cc(CNC(=O)c2cc(-c3ccccc3)n[nH]2)cc(OC)c1OC was read as FUS suppressor inactive.
`CCn1cc2nc(SCC(=O)Nc3cc(OC)cc(OC)c3)n(Cc3ccc(Cl)cc3)c(=O)c2n1` gave FUS suppressor 22.4µM*.
`COc1ccc(-c2csc3ncnc(Sc4nnnn4C)c23)cc1` gave FUS suppressor inactive, ELG1 repair inh inconclusive and Giardia kill inconclusive.
`Cc1ccc(NC(=O)Cn2c(=O)n(Cc3ccco3)c(=N)c3c4c(sc32)COC(C)(C)C4)cc1` gave TRPV1 PAM 29.2, FUS suppressor inconclusive, TRPV1 ag 2.7, ELG1 repair inh inconclusive and Giardia kill 23.8.
`COc1ccc(CNC(=O)CN2CCN(c3cccc(C)c3C)CC2)cc1` gave TRPV1 PAM -5.1, FUS suppressor inactive, TRPV1 ag 80.0*, ELG1 repair inh -19.4% and Giardia kill 2.1.
Screening Cn1c(SCC(=O)N2CCN(c3ccccc3)CC2)nnc1-c1cc2ccccc2o1 returned TRPV1 PAM -6.0, FUS suppressor inactive, TRPV1 ag 2.9, ELG1 repair inh 13µM* and Giardia kill 17.9.
`COCCOC(=O)C1=C(C)N=C2SCCC(=O)N2C1c1ccc(OCc2ccccc2)c(OC)c1` (configuration not stated) gave FUS suppressor inactive.
For CCCN(CCC)C(=O)c1ccc2nc(-c3ccc(OC)c(OC)c3)c(-c3ccc(OC)c(OC)c3)nc2c1 the results were TRPV1 PAM 1.1, FUS suppressor inconclusive, TRPV1 ag -0.3, ELG1 repair inh 11.6µM* and Giardia kill 8.9.
Screening Cc1ccc2[nH]c3c(N4CCCCCC4)ncnc3c2c1 returned TRPV1 PAM -15.3, TRPV1 ag 26.2 and ELG1 repair inh 10.3µM*.
Screening CCC(=O)N1CCC1(C)C(=O)Nc1nccs1 (configuration not stated) returned FUS suppressor inactive.
For CCCCOCCCNC(=O)C[C@@H]1C[C@]2(C(=O)OCC)CCC3=C2N(CCC3)C1=O the results were FUS suppressor inactive.
COc1ccc(-n2c(-c3ccc(Br)cc3)c[n+]3c2SC(C)C3)cc1 (configuration not stated) was read as TRPV1 PAM -1.0, FUS suppressor inactive, TRPV1 ag 0.5, ELG1 repair inh 5.8µM* and Giardia kill -6.5.
For CCNC(=S)Nc1ccc2c(c1)c(=O)n(C)n2-c1ccc(C(C)(C)C)cc1 the results were FUS suppressor 31.6µM*.
CCOC(=O)C1CCCN(C(=O)c2ccc3c(c2)N(C)C(=O)/C(=C/c2ccccc2Cl)S3)C1 (configuration not stated) was read as TRPV1 PAM 4.0, FUS suppressor inconclusive, TRPV1 ag 25.6, ELG1 repair inh 14.6µM* and Giardia kill -7.1.
Screening COc1cccc(N2CCN(C(=O)c3cnn(C(C)(C)C)c3C3CCN(C(=O)OC(C)(C)C)CC3)CC2)c1 returned FUS suppressor inactive.
Screening C/C(Cl)=C/Cn1c(NCCN(C)C)nc2c1c(=O)n(C)c(=O)n2C returned TRPV1 PAM 17.8, FUS suppressor inactive, TRPV1 ag -16.2, ELG1 repair inh 2.4% and Giardia kill 18.4.
Screening CCCSCCCNC(=O)C1CCN(c2nc3ccccc3nc2C(F)(F)F)CC1 returned FUS suppressor inactive.
O=C(Nc1ccc2c(c1)OCO2)C1CCN(C(=O)CSc2ncnc3ccccc23)CC1 was read as TRPV1 PAM -7.7, FUS suppressor inconclusive, TRPV1 ag 80.8*, ELG1 repair inh inconclusive and Giardia kill -23.1.
Screening Cc1ccc(O)c(C(=O)c2cnn(C(=O)Cc3csc(C)n3)c2)c1 returned FUS suppressor inactive, ELG1 repair inh 16.4µM* and Giardia kill -3.1.
Cc1cc(C)n2nc(C(=O)Nc3ccccc3N3CCOCC3)nc2n1 was read as TRPV1 PAM 2.6, TRPV1 ag 2.0 and ELG1 repair inh inconclusive.
Screening COc1ccc(Nc2nc(C)nc3c2oc2ccccc23)cc1 returned TRPV1 PAM -13.6, FUS suppressor inactive, TRPV1 ag 98.2*, ELG1 repair inh inconclusive and Giardia kill -16.3.
For Cc1nn2c(C(F)(F)F)cc(-c3ccc(Cl)cc3)nc2c1C(=O)N1CCOCC1 the results were TRPV1 PAM -8.8, FUS suppressor inactive, TRPV1 ag 6.4, ELG1 repair inh 16.4µM* and Giardia kill 17.0.
Screening CCOC(=O)C1CCCN(C(=O)c2ccc3c(=O)n(CCOC)c(=S)[nH]c3c2)C1 (configuration not stated) returned TRPV1 PAM -6.8, FUS suppressor inactive, TRPV1 ag 0.3, ELG1 repair inh 8.2µM* and Giardia kill 9.7.
O=C(Nc1ccc(C(F)(F)F)cc1)C1CCC(CNS(=O)(=O)c2cccc3nsnc23)CC1 (configuration not stated) was read as FUS suppressor inactive.
For CCn1c(=O)cc(SCC(=O)NCCc2cccc(C)c2)c2ccccc21 the results were FUS suppressor inactive.
Screening COc1cc(/C=N/Nc2ncc(C(F)(F)F)cc2Cl)cc(OC)c1O returned TRPV1 PAM -18.2, TRPV1 ag inconclusive, ELG1 repair inh 13µM* and Giardia kill 1.4.
